Reference: PubChem BioAssay (Tox21)
Where “and” joins values, the source holds several entries; their conditions need not be identical. Identical values can stand only once. Inconclusive results are not listed. A call without a number means that no potency is given here. The source holds several records for some structures; these can differ, active in one and inactive in another. Calls of active or inactive are those of the source. Unless noted, calls come from the whole dose curve; as a rule, active = well fitted curve in the direction sought with a large enough effect in the repeat runs; inconclusive = weak or mixed curves; inactive = no such curve, though single readings can be large; an effect the other way counts as inactive or inconclusive.

Experiments:
[1] = biological target: Thyrotropin receptor (Homo sapiens) (UniProt P16473); test: qHTS assay to identify small molecule antagonists of the thyroid stimulating hormone receptor (TSHR) signaling pathway (AID 1259385; calls by dose curve; note: nearly all actives have a fitted effect of over 20% in size)
How it was run: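 TSHR-HEK293 cells (800/well) plated 18 h, then compounds with Ro20-1724 and TSH at 1.5 ng/mL final, 30 min at room temperature. cAMP quantified by HTRF (cAMP-d2/anti-cAMP-cryptate, 1 h); 15 concentrations in triplicate.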

[2] = biological target: Progesterone receptor (Homo sapiens) (UniProt P06401); test: qHTS assay to identify small molecule agonists of the progesterone receptor (PR) signaling pathway (AID 1346784; calls by dose curve; note: nearly all actives have a fitted effect of over 30% in size)
How it was run: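 Beta-lactamase reporter read-out: after 16 hr compound treatment at 37C and a further 2 hr at room temperature with LiveBLAzer B/G FRET substrate, fluorescence was measured in PR-UAS-bla HEK 293T cells grown in 2% charcoal-stripped serum.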

[3] = qHTS assay to identify small molecule antagonists of the TGF-beta/Smad signaling pathway - cell viability counter screen (AID 1346824); note: nearly all actives have a fitted effect of over 50% in size
How it was run: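 SBE-bla HEK 293T cells, incubated overnight, then compound plus 0.25 ng/mL TGF-beta1 (stock added) for 5 hr at 37 C. Viability was read in the same wells by CellTiter-Glo luminescence after 30 min at room temperature.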

[4] = qHTS assay to identify small molecule agonists of the TGF-beta/Smad signaling pathway - cell viability counter screen (AID 1346829); note: nearly all actives have a fitted effect of over 45% in size; note: potency is the fitted concentration of half-maximal effect
How it was run: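 Here the cytotoxicity of library compounds is measured in SBE-bla HEK 293T cells treated for 5 hr, using CellTiter-Glo added to wells already read for the beta-lactamase reporter.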

[5] = qHTS assay to identify small molecule agonists of the TGF-beta/Smad signaling pathway (AID 1346859; active = well fitted activation curve with a large enough effect in the signal ratio in the repeat runs, not every such curve was filed as active; the % refers to the signal ratio; note: series mostly up to about 77 µM)
How it was run: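 SBE-bla HEK 293T, 4,000 cells/well, plated o/n; cpd in DMSO, 5 hr, 37 C/5% CO2; B/G FRET substrate 2 hr RT; ex 405, em 460/530 nm.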

[6] = biological target: Thyrotropin-releasing hormone receptor (Homo sapiens) (UniProt P34981); test: qHTS assay to identify small molecule antagonists of the thyrotropin-releasing hormone receptor (TRHR) signaling pathway (AID 1346877; active = well fitted inhibition curve with a large enough effect in the repeat runs, not every such curve was filed as active; note: series mostly up to about 51 µM)
How it was run: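 TRHR-expressing HEK293 cells were seeded, cultured 18 h at 37 °C, then loaded with calcium dye for 2 h. Compounds were pre-incubated 5 min at room temperature before 1 nM TRH (final) was added, and kinetic fluorescence was recorded for 3 min.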

[7] = biological target: Thyrotropin-releasing hormone receptor (Homo sapiens) (UniProt P34981); test: qHTS assay to identify small molecule agonists of the thyrotropin-releasing hormone receptor (TRHR) signaling pathway (AID 1346891; calls by dose curve; note: series mostly up to about 58 µM)
How it was run: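 Intracellular calcium rise, read as fluorescence every second for 3 min, served as the agonist signal in dye-loaded HEK293 cells expressing TRHR; each compound ran at 15 concentrations in triplicate.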

[8] = Caspase-3/7 induction in HepG2 cells by small molecules, qHTS assay (AID 1346978); note: nearly all actives have a fitted effect of over 15% in size; note: potency is the fitted concentration of half-maximal effect
How it was run: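 Wild-type HepG2 cells, 2,000/well, settled 5 hr at 37 C and 5% CO2, then compound-treated for 17 hr; caspase-3/7 activity read by luminescent Caspase-Glo 3/7 after 30 min at room temperature.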

[9] = Caspase-3/7 induction in CHO-K1 cells by small molecules, qHTS assay (AID 1346980); note: nearly all actives have a fitted effect of over 15% in size; note: potency is the fitted concentration of half-maximal effect
How it was run: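 Wild-type CHO-K1 cells exposed to compounds for 17hr at 37 C, 5% CO2. Caspase-3/7 activity then measured by Caspase-Glo 3/7 luminescence after 30min at room temperature.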

[10] = Caspase-3/7 induction in HepG2 cells by small molecules, qHTS cell viability counter screen (AID 1346981); note: nearly all actives have a fitted effect of over 30% in size; note: potency is the fitted concentration of half-maximal effect
How it was run: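 Wild-type HepG2 cells (2,000/well) were allowed to settle for 5 hr at 37 C, 5% CO2, then dosed with compounds in DMSO by pin transfer. After 16 hr at 37 C, CellTiter-Fluor was added and fluorescence read 1 hr later.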

[11] = qHTS assay to identify small molecule antagonists of the progesterone receptor (PR) signaling pathway - cell viability counter screen (AID 1346798); note: nearly all actives have a fitted effect of over 50% in size; note: potency is the fitted concentration of half-maximal effect
How it was run: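 HEK293T PR-UAS-bla, 2% charcoal-stripped FBS; 4 hr pre-plate; cpd + R5020, 16 h 37C; LiveBLAzer read first; then CellTiter-Glo 30 min RT, luminescence.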

[12] = qHTS assay to identify small molecule agonists of the progesterone receptor (PR) signaling pathway - cell viability counter screen (AID 1346799; calls by dose curve; note: nearly all actives have a fitted effect of over 45% in size; note: potency is the fitted concentration of half-maximal effect)
How it was run: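 Luminescence from CellTiter-Glo, added after the beta-lactamase FRET read in the same wells, gave cytotoxicity in PR-UAS-bla HEK293T cells treated with compounds for 16 hr at 37C.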

[13] = Caspase-3/7 induction in CHO-K1 cells by small molecules, qHTS cell viability counter screen (AID 1346979); note: nearly all actives have a fitted effect of over 35% in size; note: potency is the fitted concentration of half-maximal effect
How it was run: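 Cells (CHO-K1, wild type) are plated at 1,500 per well and incubated 5hr. Test compounds in DMSO are then pinned in, followed by 16hr at 37C and 5% CO2. Viability is read by CellTiter-Fluor fluorescence after 1hr.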

[14] = biological target: Nuclear receptor subfamily 1 group I member 2 (Homo sapiens) (UniProt O75469); test: Human pregnane X receptor (PXR) small molecule agonists, qHTS assay (AID 1346982); note: nearly all actives have a fitted effect of over 35% in size; note: potency is the fitted concentration of half-maximal effect
How it was run: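 PXR-Luc HepG2 cells (CYP3A4 promoter-driven luciferase) were seeded in medium with 5% charcoal-stripped FBS, left 5 hr at 37 C, then exposed to compounds in DMSO for 24 hr. Luminescence was read after ONE-Glo addition.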

[15] = qHTS assay to identify small molecule agonists of the estrogen receptor alpha (ER-alpha) signaling pathway in the presence of an antagonist - cell viability counter screen (AID 1259386);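 note: series mostly up to about 92 µM; cells exposed to compounds for 22 h at 37 °C before the viability read; nearly all actives have a fitted effect of over 30% in size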
How it was run: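 VM7Luc4E2 cells (endogenous full-length ER-alpha, 4×ERE-luciferase) were held 5 days in phenol red-free medium with 10% charcoal-stripped FBS, plated, then given 10.0nM ICI-182,780 and compounds at 15 concentrations for 22hr at 37C; viability read by CellTiter-Fluor fluorescence.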

[16] = biological target: Progesterone receptor (Homo sapiens) (UniProt P06401); test: qHTS assay to identify small molecule antagonists of the progesterone receptor (PR) signaling pathway (AID 1346795; active = well fitted inhibition curve with a large enough effect in the signal ratio in the repeat runs, not every such curve was filed as active; the % refers to the signal ratio; note: potency is the fitted concentration of half-maximal effect)
How it was run: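 Read-out is fluorescence from the LiveBLAzer B/G FRET substrate, cleaved by a UAS-controlled beta-lactamase in PR-UAS-bla HEK293T cells after 16 hr exposure to compound plus 1 nM promegestone (final), followed by 2 hr at room temperature.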

[17] = Human pregnane X receptor (PXR) small molecule agonists, qHTS cell viability counter screen (AID 1346977); note: nearly all actives have a fitted effect of over 50% in size; note: potency is the fitted concentration of half-maximal effect
How it was run: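 PXR-Luc HepG2, 2,000 cells/well, 5% charcoal-stripped FBS; 5hr settle; cpd 24hr, 37C/5% CO2; CellTiter-Fluor at 23hr, read 1hr later (fluorescence).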

[18] = biological target: Nuclear receptor subfamily 1 group I member 2 (Rattus norvegicus) (UniProt Q9R1A7); test: Rat pregnane X receptor (rPXR) activation by small molecules, qHTS assay (AID 1346983); conditions: rPXR luciferase reporter cells, One-Glo luminescence, 24 h; stronger effect = higher value; note: nearly all actives have a fitted effect of over 20% in size
How it was run: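 Cell-based rPXR activation assay: rPXR cells, 2,000 per well, rested 5hr at 37 C, then exposed to compounds in DMSO for 24 hr at 37 C. Luciferase activity read by One-Glo luminescence after 30 min at room temperature.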

Chain of Nuclear receptor subfamily 1 group I member 2 (Homo sapiens) (O75469 whole entry, looked up): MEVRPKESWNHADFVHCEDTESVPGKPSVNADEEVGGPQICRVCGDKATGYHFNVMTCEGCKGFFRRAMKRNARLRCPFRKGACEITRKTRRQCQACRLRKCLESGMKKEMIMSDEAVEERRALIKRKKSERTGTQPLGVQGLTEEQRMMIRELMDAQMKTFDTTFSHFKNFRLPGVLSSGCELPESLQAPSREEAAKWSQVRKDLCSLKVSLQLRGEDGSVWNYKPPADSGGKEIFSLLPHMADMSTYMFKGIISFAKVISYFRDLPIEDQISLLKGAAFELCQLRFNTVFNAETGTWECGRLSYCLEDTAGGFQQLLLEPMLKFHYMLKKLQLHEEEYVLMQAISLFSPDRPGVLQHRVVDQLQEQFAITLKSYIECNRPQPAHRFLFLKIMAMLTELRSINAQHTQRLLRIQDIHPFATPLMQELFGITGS
Chain of Progesterone receptor (Homo sapiens) (P06401 whole entry, looked up): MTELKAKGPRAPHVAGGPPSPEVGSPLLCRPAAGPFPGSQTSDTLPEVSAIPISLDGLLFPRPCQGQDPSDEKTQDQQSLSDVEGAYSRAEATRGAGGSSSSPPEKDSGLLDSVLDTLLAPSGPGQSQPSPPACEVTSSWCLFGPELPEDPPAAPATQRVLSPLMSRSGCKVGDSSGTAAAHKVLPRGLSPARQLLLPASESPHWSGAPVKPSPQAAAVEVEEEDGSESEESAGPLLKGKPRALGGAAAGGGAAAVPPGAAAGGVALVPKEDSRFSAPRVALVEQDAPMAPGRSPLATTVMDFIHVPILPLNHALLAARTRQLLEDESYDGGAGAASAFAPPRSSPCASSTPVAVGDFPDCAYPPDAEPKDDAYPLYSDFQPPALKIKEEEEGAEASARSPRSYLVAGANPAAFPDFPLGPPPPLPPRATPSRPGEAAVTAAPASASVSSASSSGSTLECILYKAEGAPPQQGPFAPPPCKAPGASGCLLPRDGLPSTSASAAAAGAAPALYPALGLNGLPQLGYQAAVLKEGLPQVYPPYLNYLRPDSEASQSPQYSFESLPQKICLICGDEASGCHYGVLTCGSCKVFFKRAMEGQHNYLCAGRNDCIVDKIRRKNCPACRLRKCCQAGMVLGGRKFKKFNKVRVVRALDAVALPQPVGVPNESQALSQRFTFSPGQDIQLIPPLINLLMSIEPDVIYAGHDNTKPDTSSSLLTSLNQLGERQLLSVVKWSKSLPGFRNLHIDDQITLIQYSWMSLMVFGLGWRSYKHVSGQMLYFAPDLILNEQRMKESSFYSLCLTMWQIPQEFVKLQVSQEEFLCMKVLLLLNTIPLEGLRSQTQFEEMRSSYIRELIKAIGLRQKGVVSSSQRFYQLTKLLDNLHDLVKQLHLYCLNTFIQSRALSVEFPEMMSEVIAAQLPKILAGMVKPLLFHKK
Chain of Thyrotropin-releasing hormone receptor (Homo sapiens) (P34981 whole entry, looked up): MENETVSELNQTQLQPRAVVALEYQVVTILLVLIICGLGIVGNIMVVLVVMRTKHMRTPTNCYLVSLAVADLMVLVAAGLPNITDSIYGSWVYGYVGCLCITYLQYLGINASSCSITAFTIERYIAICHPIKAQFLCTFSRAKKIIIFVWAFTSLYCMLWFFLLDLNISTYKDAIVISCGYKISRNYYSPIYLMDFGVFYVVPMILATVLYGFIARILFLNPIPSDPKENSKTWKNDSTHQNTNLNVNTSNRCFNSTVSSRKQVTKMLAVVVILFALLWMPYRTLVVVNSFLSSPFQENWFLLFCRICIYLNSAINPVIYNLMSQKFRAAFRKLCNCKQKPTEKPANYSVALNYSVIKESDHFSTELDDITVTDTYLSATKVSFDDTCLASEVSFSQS
Chain of Thyrotropin receptor (Homo sapiens) (P16473 whole entry, looked up): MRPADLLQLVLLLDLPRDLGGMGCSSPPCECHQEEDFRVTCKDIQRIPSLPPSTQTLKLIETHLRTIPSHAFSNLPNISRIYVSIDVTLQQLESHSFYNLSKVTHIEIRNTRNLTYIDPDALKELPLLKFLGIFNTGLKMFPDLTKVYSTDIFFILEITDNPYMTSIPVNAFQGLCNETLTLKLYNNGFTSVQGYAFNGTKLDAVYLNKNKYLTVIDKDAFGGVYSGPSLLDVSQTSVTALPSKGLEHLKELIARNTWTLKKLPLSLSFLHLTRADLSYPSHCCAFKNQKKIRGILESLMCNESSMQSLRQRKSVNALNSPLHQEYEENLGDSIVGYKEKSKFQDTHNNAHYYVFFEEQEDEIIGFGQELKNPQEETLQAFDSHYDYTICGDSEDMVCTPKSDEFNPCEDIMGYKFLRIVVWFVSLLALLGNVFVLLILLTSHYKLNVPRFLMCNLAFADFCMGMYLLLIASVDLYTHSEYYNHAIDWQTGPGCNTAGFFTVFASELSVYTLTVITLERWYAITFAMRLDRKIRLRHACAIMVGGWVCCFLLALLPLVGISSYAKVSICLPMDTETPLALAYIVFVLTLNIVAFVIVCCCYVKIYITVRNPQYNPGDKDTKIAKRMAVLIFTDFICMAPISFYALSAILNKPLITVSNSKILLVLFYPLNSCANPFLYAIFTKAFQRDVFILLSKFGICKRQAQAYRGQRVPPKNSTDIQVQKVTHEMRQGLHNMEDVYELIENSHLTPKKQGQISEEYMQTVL
Chain of Nuclear receptor subfamily 1 group I member 2 (Rattus norvegicus) (Q9R1A7 whole entry, looked up): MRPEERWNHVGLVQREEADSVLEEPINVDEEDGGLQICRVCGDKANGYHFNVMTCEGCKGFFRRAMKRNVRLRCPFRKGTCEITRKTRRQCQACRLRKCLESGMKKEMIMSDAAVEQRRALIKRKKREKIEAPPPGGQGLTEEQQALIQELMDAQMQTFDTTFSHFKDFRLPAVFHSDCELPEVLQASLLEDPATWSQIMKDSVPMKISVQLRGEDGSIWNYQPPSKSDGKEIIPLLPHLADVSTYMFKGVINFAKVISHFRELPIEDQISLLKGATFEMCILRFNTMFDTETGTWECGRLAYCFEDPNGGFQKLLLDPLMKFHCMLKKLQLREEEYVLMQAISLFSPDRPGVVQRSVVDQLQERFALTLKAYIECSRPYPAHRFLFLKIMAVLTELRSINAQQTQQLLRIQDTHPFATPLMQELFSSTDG

Structure (SMILES) | outcome [1] | Potency [2] | Potency [3] | Potency [4] | outcome [5] | Potency [6] | Potency [7] | Potency [8] | Potency [9] | Potency [10] | Potency [11] | Potency [12] | Potency [13] | Potency [14] | Potency [15] | Potency [16] | Potency [17] | max activation [18]
c1cc(OCC2CO2)ccc1Cc1ccc(OCC2CO2)cc1 (centres undefined) | inactive | inactive | inactive | inactive | inactive | inactive | inactive | inactive | inactive | inactive | – | – | – | – | – | – | – | –
COc1ccc(C=O)cc1 | inactive | inactive | inactive | inactive | inactive | inactive | – | inactive | inactive | inactive | inactive | inactive | inactive | inactive | – | – | – | –
CCOP(=S)(OCC)O/N=C(\C#N)c1ccccc1 | inactive | – | inactive | inactive | inactive | inactive | – | inactive | inactive | inactive | inactive | inactive | inactive | 30.6 µM (active) | – | – | – | –
O=C(O)CC[N+](=O)[O-] | – | inactive | inactive | inactive | inactive | – | – | inactive | inactive | inactive | inactive | inactive | inactive | – | inactive | – | – | –
c1ccc(P(c2ccccc2)c2ccccc2)cc1 | inactive | – | inactive | inactive | inactive | inactive | inactive | inactive | inactive | inactive | inactive | inactive | inactive | – | – | – | – | –
CC(C)=CC1C(C(=O)OCc2coc(Cc3ccccc3)c2)C1(C)C (centres undefined) | – | – | inactive | inactive | inactive | – | – | inactive | inactive | inactive | inactive | inactive | inactive | 24.3 µM (active) | inactive | 48.6 µM (active) | – | –
CCc1cccc(CC)c1N(COC)C(=O)CCl | – | inactive | inactive | inactive | inactive | inactive | inactive | inactive | inactive | inactive | inactive | – | 16.7 µM (active) | 10.5 µM (active) and 1.37 µM (active) | – | – | 39.8 µM (active) and inactive | –
O=S(=O)(Oc1ccc(Cl)cc1)c1ccc(Cl)cc1 | – | inactive | inactive | inactive | inactive | inactive | inactive | inactive | inactive | inactive | inactive | inactive | inactive | 55.2 µM (active) and 30.6 µM (active) | – | – | inactive | –
O=[N+]([O-])c1c(Cl)c(Cl)c(Cl)c(Cl)c1Cl | – | inactive | inactive | inactive | – | inactive | inactive | inactive | inactive | inactive | inactive | inactive | inactive | inactive | inactive | – | inactive | –
CN(C)C(=O)Nc1ccc(Cl)cc1 | inactive | inactive | inactive | inactive | inactive | – | – | inactive | inactive | inactive | inactive | inactive | inactive | – | – | – | – | –
Oc1cc(Cl)ccc1Oc1ccc(Cl)cc1Cl | – | – | inactive | 39.8 µM (active) and inactive | inactive | – | – | 64.4 µM (active) and inactive | 59.1 µM (active) and inactive | 44.3 µM (active) | 31.4 µM (active) | 31.4 µM (active) and inactive | 28.8 µM (active) and 26.6 µM (active) | – | – | – | 31.4 µM (active) and 29.8 µM (active) | -0.85% (inactive)
CCC(C)(c1ccc(O)cc1)c1ccc(O)cc1 | inactive | – | inactive | inactive | inactive | inactive | – | inactive | inactive | inactive | – | – | 61.1 µM (active) | 12.2 µM (active) and 5.45 µM (active) | – | 4.32 µM (active) | – | –
